L3MBTL1 block: inhibitors of human L3MBTL1 | Q9Y468 | AlphaScreen L3MBTL1–H3K9me1 peptide binding | Potency, µM (highest dose often 57.1 µM), for the others: at the top dose activity, negative = inhibition, hits mostly inhibitors | 230,000 compounds, 0.66% hits; also: % is scaled to controls: 0 for no effect and ±100 for the full control effect; nearly all actives have a fitted effect of over 60% in size
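First, the protein-peptide complex forms for 30 min at room temperature (L3MBTL1 50 nM, biotinylated H3K9me1 peptide 75 nM). Next, compounds are pin-transferred and incubated 30 min. Finally, AlphaScreen beads are added and read after 30 min.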
JMJD2A Tudor: JMJD2A Tudor domain (human) inhibition. AID 504339. Potency, µM (doses to about 114 µM), for inactives: at the highest dose activity change, negative = inhibition, hits mostly inhibitors. 390,000 compounds, 4.4% hits. AlphaScreen JMJD2A-Tudor / H3K4me3 peptide binding; also: % is scaled to controls: 0 for no effect and ±100 for the full control effect; nearly all actives have a fitted effect of over 50% in size
VDR inhibitor: blocks the human vitamin D receptor; P11473; VDR-SRC2-3 peptide fluorescence polarization, 2 h; Potency, µM, inactives show max response, negative = inhibition, actives largely listed as inhibitors; 400,000 compounds, 0.93% hits; AID 504847; also: % is scaled to controls: 0 for no effect and ±100 for the full control effect
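Two reagent solutions held at 4 deg C in the dark were dispensed, compounds pinned at 23 nl, and the mixture incubated 2 h at room temperature. Read-out: fluorescence polarization of VDR–SRC2-3 peptide binding.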
PLK1 PBD block: inhibitors of human PLK1 polo-box domain binding. P53350. AID 720504. Potency, µM, without a hit: max response, negative = inhibition, hits mostly inhibitors. 360,000 compounds, 2.8% hits. Plk1 PBD binding of FITC phosphopeptide, fluorescence polarization; also: series mostly up to about 57 µM; % is scaled to controls: 0 for no effect and ±100 for the full control effect; nearly all actives have a fitted effect of over 65% in size
HP1b binding inh: HP1-beta chromodomain-methylated histone interaction inhibition; Potency, µM (top dose mostly 114 µM), without a hit: at the top dose activity change, negative = inhibition, most hits filed as inhibitors; P83916; 390,000 compounds, 0.56% hits; AID 540317; AlphaScreen HP1-beta / biotin-H3K9me3 peptide binding; also: nearly all actives have a fitted effect of over 70% in size
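Compound inhibition of the preformed complex between 50 nM HP1-beta and 50 nM biotinylated H3K9me3 peptide was read by AlphaScreen. Buffer was PBS pH 7.4 with 0.01% Tween-20. Incubations ran 30 min at room temperature, with 10 ug/mL donor/acceptor beads.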
BAZ2B block: blocks human BAZ2B; AlphaScreen BAZ2B-H3K14Ac peptide displacement; Potency, µM (highest dose often 114 µM), for the others: at the highest dose activity change, negative = inhibition, most hits filed as inhibitors; 360,000 compounds, 4.4% hits; also: % is scaled to controls: 0 for no effect and ±100 for the full control effect; nearly all actives have a fitted effect of over 60% in size
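In this displacement format the biotinylated H3(5-23) peptide acetylated at Lys14 serves as ligand at 50 nM, with BAZ2B at 50 nM in PBS pH 7.4 containing 0.01% Tween-20. Donor and acceptor beads are 10 ug/mL final.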
Numbers without * were called inactive; ? = inconclusive; . = no result shown; [ ] = dose if it differs, or a comment. Compounds with a hit are over-represented: about 6.9% of the library has one in this group of screens. Calls follow the shape of the dose curve; as a rule, active = well fitted curve in the direction sought with a large enough effect; inconclusive = small, poorly fitted or top-dose-only effect, or another doubt; inactive = no such curve, though single readings can be large; an effect the other way counts as inactive or inconclusive. Potency is read from the fitted curve at half-maximal effect.

SMILES	L3MBTL1 block	JMJD2A Tudor	VDR inhibitor	PLK1 PBD block	HP1b binding inh	BAZ2B block
CCCn1ncc(CN2CCC(n3nccc3NC(=O)c3ccccc3OC)CC2)c1C	.	4%	-9%	3%	34%	-1%
CCOC(=O)C1=C(C)NC(=O)NC1c1ccco1 (stereo not drawn)	?	?	5%	-5%	-6%	79µM*
COc1ccc(OC)c(NC(=O)CSc2nnc(C3CCCCC3)n2-c2ccccc2)c1	-2%	-12%[11.4 µM]	-14%	27µM*	?	-35%
CC1Cc2ccccc2N1Cc1cc(=O)n2ccsc2n1 (stereo not drawn)	-5%	-13%[11.4 µM]	-13%	24µM*	-24%	-12%
CC(C)(C)c1ccc(S(=O)(=O)/C=C\C#N)cc1	.	.	2µM*	.	.	.
COC(=O)[C@@]1(C(C)C)N=C(c2cc(OC)c(OC)c(OC)c2)[C@]2(O1)C(=O)N(Cc1ccc(OC)cc1)c1ccc(Br)cc12	.	.	.	3%	.	.
CN(C)c1ncc2nc(-c3cccs3)c(=O)n(C)c2n1	.	.	-1%	.	.	.
CCOC(=O)[C@]12CCCC=C1N(CCC1=CCCCC1)C(=O)[C@H](CC(=O)NCC1CCCCC1)C2	.	.	.	-8%	.	.
O=c1nc2n(-c3ccccc3F)c3ccccc3cc-2c(=O)[nH]1	.	-6%	-10%	.	26%	-14%
NC(=O)c1c(N)sc2c1CCCC2	0%	-32%	-28%	24µM*	2%	?
COc1cc2nc(C3CCC3)nc(N3CCN(c4ccccc4OC)CC3)c2cc1OC	28µM*	?	-7%	-1%	-21%	?
COCCNC(=O)C/C(C)=N/NC(=O)C(=O)NC1CCCCC1	10%	-25%	4%	24µM*	-1%	-10%
CC(=O)c1cccc(NC(=O)COc2ccccc2)c1	3%	-2%	34%	-5%	48%	-1%
c1ccc2c(c1)nnn2Cc1nnc2sc(-c3ccncc3)nn12	-4%	-3%	-12%	32µM*	?	2%
CC(C)NC(=O)N1CCC2(CC1)CCN(C(=O)c1ccncc1)CC2	.	.	5%	.	.	.
Cc1c(C)n(Cc2ccccc2)c2ccc(C(=O)NCCCN3CCOCC3)cc12	.	50µM*	-4%	-7%	-4%	?
COc1ccc(CN2C(=O)NC3(CCCCCC3)C2=O)cc1F	3%	-28%[11.4 µM]	-12%	3.4µM*	-9%	1%
CC(C)COC[C@H](CN(Cc1ccccc1)c1ccccc1)N1CCCC1	.	.	-10%	.	.	.
CC1(C)OC(c2ccccc2)=C/C(=C/C=Nc2ccccc2)O1	-3%	?	5%	-3%	-11%	?
COC(=O)C1=C(c2ccccc2)c2ccccc2S(=O)(=O)N1CC(=O)Nc1cccc(C(C)=O)c1	.	?	10%	.	14%	-13%
Cc1cccc(NC(=O)CSc2ccc(-c3ccco3)nn2)c1C	-17%	-12%	-19%	-14%	33%	-12%
CCCCCCCN(c1ccccc1)[C@@H]1C[C@H]2CCCC(=O)N3CC[C@@H](C1)[C@@H]23	.	45µM*	-17%	-3%	-13%	.
O=C(CC1(O)C(=O)N(CCc2ccccc2)c2ccc(Br)cc21)c1ccccc1O (stereo not drawn)	.	?	?	.	-6%	?
c1ccc(-c2nc3cnccn3c2Nc2ccc3c(c2)OCCO3)cc1	-12%	45µM*	6%	-12%	?	?
CCC(C)Sc1nc2c(c(=O)[nH]c(=O)n2C)n1CC(O)COc1ccccc1C (stereo not drawn)	-4%	-19%[57.1 µM]	16%	11µM*	-32%	9%
SMILES	L3MBTL1 block	JMJD2A Tudor	VDR inhibitor	PLK1 PBD block	HP1b binding inh	BAZ2B block
Cc1ccc(S(=O)(=O)NC(=O)c2cc(C)n(-c3cc(S(=O)(=O)N4CCOCC4)ccc3N3CCCC3)c2C)cc1	.	-24%	18%	30µM*	-13%	-9%
C#CCOCCOCCOCCNc1nc(N2CCN(C(=O)[C@H](CCC(=O)O)n3cc(C(N)CC(C)C)nn3)CC2)nc(N2CCN(C(=O)[C@H](CCC(=O)O)n3cc(C(N)[C@H](C)CC)nn3)CC2)n1 (stereo partly drawn)	8%	79µM*	-9%	0%	27%	50µM*
CCCN(CCC)C(=O)c1c2c(nc3ccccc13)C(=O)N(C1CCCCC1)C2	.	-31%	-2%	.	-16%	-3%
Cc1ccccc1NC(=O)c1nn(C)c(C(=O)Nc2ccccc2C)c1[N+](=O)[O-]	6%	-18%	2%	-4%	25%	-4%
Cc1ccccc1OCC(=O)NNC(=O)CSc1nc(N)cc(N)n1	2%	-18%[11.4 µM]	-5%	21µM*	-11%	-9%
COc1cccc(NC(=O)CN(C)CC(=O)Nc2ccccc2-c2ccccc2)c1	-3%	22µM*	-1%	-12%	?	79µM*
COc1ccc(CN2CC(C(=O)N3CC(C)CC(C)C3)CC2=O)cc1 (stereo not drawn)	.	-25%	-9%	27µM*	-5%	-3%
CC(Oc1ccccc1)C(=O)N1CCN=C1SCc1ccc(F)cc1 (stereo not drawn)	.	33%	-3%	-1%	85%	18%
Cc1ccc(C(=O)N2CCN(CCc3ccncc3)CC2)cc1	.	-12%	22%	.	45%	-16%
C[N+]1(CC(=O)OCCCc2ccccc2)CCCC1	-1%	?	-8%	-21%	21%	56µM*
COc1ccc(-c2oc3ccccc3c2C(=O)OCc2ccc(O)cc2)cc1	7%	4%	14%	20%	103%	5%
CC(=O)N1CCN(c2ccc(NCc3ccc(Br)o3)cc2)CC1	-20%	?	?	.	-8%	?
COc1ccc(C=C2C(=O)c3ccccc3C2=O)cc1O	.	?	-7%	19µM*	?	10µM*
COc1cccc(-c2cn3c(n2)sc2cc(C(=O)NCc4ccccc4F)ccc23)c1	.	0%	7%	.	15%	-2%
Brc1ccc(N/N=C(/N=Nc2nn[nH]n2)c2ccccc2)cc1	?	13µM*	?	?	13µM*	11µM*
Cc1ncc(N=Nc2ccc(F)cc2)c(-c2ccc(Cl)cc2)n1	1%	-25%	7%	-4%	-7%	-28%
CC(=O)c1nnn(-c2nc(N)nc(N(c3ccccc3)c3ccccc3)n2)c1C	2%	-18%	8%	5%	24%	5%
FC(F)(F)c1ccccc1Cc1c(-c2ccco2)nc2ccc(Br)cn12	.	.	.	27µM*	.	.
COc1ccccc1OCCNc1nc2c(c(=O)n(C)c(=O)n2C)n1C	2%	22µM*	?	19µM*	-21%	12%
